From PubChem BioAssay (NCI)
About 83,000 compounds went through this panel and 20% of them were active in at least one assay; those are over-represented in the sample as a whole.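 The endpoint reported here, percent growth, reads 100 for growth as untreated, 0 for no net growth and -100 for all cells dead.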 Values without a mark were called inactive. Active and inactive are the calls of the source. Rule for the calls: active = growth percent below 10; inactive = the rest.

Each compound was assayed on OVCAR-8 ovarian (assay: NCI-60 one-dose screen, 48 h (100 = growth as untreated, 0 = no growth, -100 = all killed)). Details: 10 µM unless noted.

SMILES	growth
CCOP1(=O)CC(C)=C(Cl)C(P(=O)(O)O)C1 (stereo unspecified)	91.8%
O=C(O)CC1Cc2ccccc2C1C(=O)O (stereo unspecified)	101%
Nc1cc2c(cc1Br)[nH]c(=O)c1ccccc12	39.9%
CCc1ccc(C(=Nc2ccc(N(C)C(=O)CN3CCN(C)CC3)cc2)c2c(O)[nH]c3ccc(C(=O)OC)cc23)cc1	-34.5% (active)
N#CCCCCCCCCCCC#N	100%
O=C1CSC(c2ccccc2Cl)N1c1nnc(-c2ccncc2)o1 (stereo unspecified)	103%

Each compound was assayed on OVCAR-5 ovarian in the same assay as above. Details: 10 µM unless noted.

SMILES	growth
COc1nc(OC)nc(-c2cc(C(=O)c3ccc(Br)cc3)n3cc(C)cc(C)c23)n1	102%
CC(=O)OCC(=O)[C@@]1(O)[C@H](C)C[C@H]2[C@@H]3C=C(C)C4=Cc5c(cnn5-c5ccc(F)cc5)C[C@]4(C)[C@H]3[C@@H](O)C[C@@]21C	16.9%
Brc1c(-c2ccncc2)nc2n1CCS2	102%
CC(=O)/C(=C\c1c(-c2ccccc2)[nH]c2ccccc12)S(=O)(=O)c1ccccc1	1.33% (active)
COc1ccc(/C=N/c2cc(C(C)(C)C)nn2-c2ccccc2)cc1	113%
CCC1(CC)C(OC)NC(Br)=C(C#N)C1(C#N)C(N)=O (stereo unspecified)	249%
COc1ccc(CN2C(=O)/C(=C\C(=O)c3ccc(OCCN4CCCC4)cc3)c3ccccc32)cc1	77.6%
COc1ccc(/C=C2\SC(=O)N(Cc3cc(=O)oc4ccc(OC)cc34)C2=O)cc1	100%
c1cc(C2CCCCC2)ccc1OCCCCCCN1CCNCC1	41.3%
COc1cc(/C=C/C(=O)/C=C(/C=C/c2ccc(OC(C)=O)c(OC)c2)OB(F)F)ccc1OC(C)=O	104%
Cc1c([C@H](C(Cl)Cl)[C@H](O)[C@H]2C[C@H](C)C(=O)O2)ccc2c1C(=O)[C@H]1[C@H]2C[C@@H](Br)[C@@]23O[C@@H](CO[C@H]2O)CC13C (stereo partly specified)	55.6%
O=C1/C(=N\c2cc(=O)[nH]n2S(=O)(=O)c2ccccc2)Nc2ccccc21	105%
N=C(N)c1ccc(-c2ccc(-c3ccc(Cl)cc3)s2)s1	-79.4% (active)
COc1cc([C@@H]2c3cc4c(cc3[C@H](O)[C@H]3COC[C@@H]23)OCO4)cc(OC)c1OC	101%
O=Nc1c(-c2c(O)[nH]c3cc(Br)ccc23)[nH]c2ccccc12	-72.9% (active)
CC(C)(C)C(=O)OCOP(=O)(OCOC(=O)C(C)(C)C)C1CC(O)N(O)C1=O (stereo unspecified)	73.8%
CC1(C)CC(=O)C2=C(C1)Oc1nc(N)c(C#N)c(N)c1C2c1ccc(F)cc1 (stereo unspecified)	105%
O=C1c2cc([N+](=O)[O-])ccc2-c2cc(Cl)c(NC(=O)C(F)(F)F)cc21	104%
COc1ccc(CNCCCN2C(=O)c3ccc4c5c(ccc(c35)C2=O)C(=O)N(CCCNCc2ccc(OC)c(OC)c2OC)C4=O)c(OC)c1OC	-55.4% (active)
O=C(Nc1ccccc1)Nc1ccc(Nc2ncnc3sc4c(c23)CCCC4)cc1	119%

SMILES	growth
O=S(=O)(Cc1cccc2c(CS(=O)(=O)c3ccc(Cl)cc3)cccc12)c1ccc(Cl)cc1	97.3%
COc1cc(CNC(=O)CCCC/C=C/C(C)C)ccc1OCc1nnc(Nc2ccccc2F)o1	77.7%
Nc1nc2c(c3ncncc13)C(c1cccc(C(F)(F)F)c1)Cc1ncncc1-2 (stereo unspecified)	77.4%
Cn1cnc2nc[nH]c2c1=S	94.8%
O=C(O)c1ccc(-c2nn(-c3ccc(C(=O)O)cc3)cc2CNc2ccc(Br)cc2)cc1	102%
O=C(N/N=C/c1coc2ccccc2c1=O)c1cc2oc(-c3ccccc3)cc2[nH]1	106%
CCC(C)C1NC(=O)C(CC(C)C)NC(=O)C(C)NC(=O)C(C(C)C)NC(=O)C(CCCCN)NC(=O)C(CC(C)C)NC(=O)C(C(C)C)NC(=O)[C@H](C)NC(=O)C(C(C)CC)NC(=O)C(CCCN=C(N)N)NC(=O)C(CCCCN)NC(=O)C(CCCN=C(N)N)NC(=O)C(CCCCN)NC(=O)C([C@H](C)CC)NC(=O)C(CCCCN)NC1=O (stereo partly specified)	52.6%
C=CCN(C)C	109%
CCC(CCCN1C(=O)c2ccccc2C1=O)Nc1cc(OC)cc2cccnc12 (stereo unspecified)	89.6%
O=c1c(N=Nc2nccs2)c(-c2ccccc2)[nH]n1-c1nc(-c2ccccc2)cs1	98.9%
Cc1ccc(C(=O)Nc2ccc(CN3CCN(C)CC3)c(C(F)(F)F)c2)cc1C#Cc1cncc2ncccc12	-93.9% (active)
CCOC(=O)C1C(=O)C(=O)N(C(C)C)C1C(=O)OCC (stereo unspecified)	92.9%
COc1cc2c(cc1OC)C(Cc1cc(OC)c(OC)cc1[N+](=O)[O-])=NCC2	73.6%
COc1ccc2c(c1)/C(=C1/S/C(=N/c3nnc(C)s3)NC1=O)C(=O)N2Cc1ccc(Br)cc1	74.5%
CCOP1(=O)CC(C)=C(Cl)C(P(=O)(O)O)C1 (stereo unspecified)	94.8%
O=C(O)CC1Cc2ccccc2C1C(=O)O (stereo unspecified)	108%
Nc1cc2c(cc1Br)[nH]c(=O)c1ccccc12	94%
CCc1ccc(C(=Nc2ccc(N(C)C(=O)CN3CCN(C)CC3)cc2)c2c(O)[nH]c3ccc(C(=O)OC)cc23)cc1	-58.1% (active)
N#CCCCCCCCCCCC#N	99.6%
O=C1CSC(c2ccccc2Cl)N1c1nnc(-c2ccncc2)o1 (stereo unspecified)	94.1%
